Efflux pump mplx – inhibitors of Candida efflux pumps in yeast, primary screen, S. cerevisiae, Nile Red, multiplex; S. cerevisiae Candida pump triplex; inhibition, % at 10 µM; 0.44% of 330,000 active; AID 485275, 2010;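 active means plate passing quality check with inhibition over a set limit, or well fluorescence over plate mean plus 4 SD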;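 further: Nile Red retained in pooled yeast measured as flow cytometry median fluorescence; higher means more Nile Red kept so more efflux inhibition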
SUMO Mot1 rescue – yeast Mot1-301 growth rescue at high temperature, primary screen, SUMOylation pathway inhibitor project, S. cerevisiae, ATP luminescence, 38.5C. AID 2716, 2010. S. cerevisiae Mot1-301 growth rescue; percent above DMSO median, 100 means doubled. growth rescue, % at 18.8 µM. 1% of 320,000 active;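 active means every valid replicate shows activation above 250% relative to neutral control wells; inactive means the rest, any valid replicate at or below 250%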
SKN-1 inh – suppressors of acrylamide-induced Pgst-4::GFP reporter in worms, primary screen, SKN-1 inhibitor project, whole organism, uHTS, GFP/RFP fluorescence ratio, strain VP596 | C. elegans VP596 Pgst-4::GFP/RFP ratio, 24 h | 0.49% of 360,000 active | inhibition, % at 21.8 µM;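 active means interference check ratio from 0.5 to 1.5 plus GFP to RFP signal ratio inhibition reaching or exceeding a fixed threshold, cut at about 30% in these data, passing the limit was not always enough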
sPLA2-III inh – human group III sPLA2 inhibitors, primary screen, biochemical, QFRET, BODIPY PC-A2 liposome substrate; AID 743126, 2013; Group 3 secretory phospholipase A2 (Homo sapiens), Q9NZ20; 0.56% of 370,000 active; QFRET BODIPY PC-A2 liposome hydrolysis, fluorescence; inhibition, % at 12.2 µM;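 active means inhibition above mean plus 3 SD of compounds lying within the high and low control bounds, cut at about 19% in these data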
Target sequence (Q9NZ20 whole entry, looked up): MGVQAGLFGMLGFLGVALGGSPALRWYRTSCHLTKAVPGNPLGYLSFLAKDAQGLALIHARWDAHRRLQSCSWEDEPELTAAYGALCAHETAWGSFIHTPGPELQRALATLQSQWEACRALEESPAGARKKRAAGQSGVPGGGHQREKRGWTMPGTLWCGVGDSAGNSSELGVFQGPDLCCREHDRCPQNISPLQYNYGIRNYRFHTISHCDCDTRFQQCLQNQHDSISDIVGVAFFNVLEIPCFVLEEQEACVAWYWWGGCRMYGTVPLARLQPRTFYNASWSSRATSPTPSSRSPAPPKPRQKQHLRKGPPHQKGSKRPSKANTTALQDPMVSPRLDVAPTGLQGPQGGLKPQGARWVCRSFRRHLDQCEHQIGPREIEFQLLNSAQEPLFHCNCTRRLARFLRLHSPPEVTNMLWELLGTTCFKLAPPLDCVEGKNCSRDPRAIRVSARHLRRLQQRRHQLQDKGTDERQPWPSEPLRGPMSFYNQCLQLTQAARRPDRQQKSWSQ
hGIII sPLA2 conf – human group III sPLA2 inhibitors, confirmation, biochemical, QFRET, triplicate; 34% of 2,000 active; AID 743280, 2014; shares compounds with sPLA2-III inh; inhibition, % at 12.2 µM; recombinant hGIII-sPLA2, BODIPY PC-A2 QFRET fluorescence;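 active means mean inhibition across triplicates above the hit cutoff set in the earlier primary screen, cut at about 19% in these data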
535nm interf – 535nm fluorescence optical interference, confirmation, artefact control for HGIII-sPLA2 inhibitor project, biochemical, QFRET. shares compounds with sPLA2-III inh. BODIPY FL product fluorescence interference. inhibition, % at 12.2 µM. 8.5% of 2,000 active;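 active means average inhibition above the solvent-only control mean plus 3 SD, cut at about 6% in these data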
BODIPY interf DR – 535nm fluorescence optical interference, dose response, artefact control for HGIII-sPLA2 inhibitor project, biochemical, QFRET; shares compounds with sPLA2-III inh; 240 tested, under 10 active; BODIPY FL product fluorescence interference, cell-free; AID 743455, 2014; IC50, µM;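 active means IC50 at or below 10 µM; inactive means IC50 above 10 µM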
Large screens that a line does not name were inactive (follow-up assays come after a bar, where shown). This is a sample that favours compounds with a hit; in the whole collection about 2.2% have one here.

Cc1c(OCC(=O)NCC(O)c2ccccc2)ccc2c3c(c(=O)oc12)CCCC3 (configuration not stated)	none
Cc1ccc(NC(=O)CNC(=O)CC23CC4CC(CC(C4)C2)C3)c(O)c1	none
CCc1ccc(NC(=O)NNC(=O)c2ccc3ccccc3c2O)cc1	sPLA2-III inh 32.1 | hGIII sPLA2 conf 25.4 | 535nm interf inactive
Cc1ccc(CN2CCN(/N=C/c3cc(Br)cc(Br)c3O)CC2)cc1	none
O=C1NC(c2cccc(C(F)(F)F)c2)c2c(-c3ccccc3)n[nH]c21 (configuration not stated)	none (no result: Efflux pump mplx, SUMO Mot1 rescue, SKN-1 inh)
C=CCn1c(SCc2n[nH]c(=S)n2-c2ccccc2)nnc1-c1ccccc1	sPLA2-III inh 20 | hGIII sPLA2 conf inactive | 535nm interf inactive
Cc1ccc(-c2nnc(Nc3ccc(CC(N)=O)cc3)c3ccccc23)cc1S(=O)(=O)NCC1CCCO1 (configuration not stated)	sPLA2-III inh 19 | hGIII sPLA2 conf inactive | 535nm interf inactive
Cc1cc(N2CCC(C(=O)Nc3ccc(F)cc3)CC2)nc(-c2ccccc2)n1	none
O=C1c2ccccc2C(=O)N1CCSc1n[nH]c(=S)s1	sPLA2-III inh 20 | hGIII sPLA2 conf 25 | 535nm interf inactive
CC(C)c1nc(C(N)=O)c2[nH]c(=O)n(-c3ccc(F)cc3)c2n1	none
CCC1=Nc2cc(C(=O)NCc3ccco3)ccc2Sc2ccc(Cl)cc21	none
Cc1cc(NC(=O)Cc2cn(C)c3ccccc23)ccc1Nc1cccnc1	none (no result: Efflux pump mplx, SUMO Mot1 rescue, SKN-1 inh)
Nn1c(SCC(=O)N2CCOCC2)nnc1-c1cccnc1	none
CCCCn1c(C23CC4CC(CC(C4)C2)C3)n[nH]c1=S	sPLA2-III inh 25 | hGIII sPLA2 conf 44 | 535nm interf inactive | BODIPY interf DR inactive
O=C(Nc1nc(=S)ss1)c1ccc(Cl)cc1Cl	none
Cc1cc(-c2nc3ncccc3o2)ccc1NC(=S)NC(=O)c1ccco1	sPLA2-III inh 21 | hGIII sPLA2 conf inactive | 535nm interf inactive
Oc1ccc(/C=N/n2c(COc3ccccc3)n[nH]c2=S)c(O)c1	none
O=C(Cc1ccc(Cl)cc1Cl)OCC(=O)N1CCCCC1	none
CC1CCN(C(=O)Cn2c3ccc(F)cc3c3nc4n(c(=O)c32)CCCS4)CC1	none (no result: sPLA2-III inh)
Fc1ccc2nc(-c3ccc(CN4CCC5(CC4)CNc4ccccc45)cc3)c(-c3ccccc3)nc2c1	sPLA2-III inh 20 (no result: Efflux pump mplx, SUMO Mot1 rescue, SKN-1 inh) | hGIII sPLA2 conf inactive | 535nm interf inactive
COc1ccccc1NC(=O)CSc1nc2ncccc2[nH]1	none
Cc1cc(C)c2nc(NNC(=O)c3ccc(S(=O)(=O)N4CCCC(C)C4)cc3)sc2c1 (configuration not stated)	sPLA2-III inh 36 | hGIII sPLA2 conf 46 | 535nm interf 6.5
Cc1ccc(-n2c(=S)[nH]c3c(oc4ccccc43)c2=O)cc1	sPLA2-III inh 25 | hGIII sPLA2 conf inactive | 535nm interf inactive
Cc1nc2cc(C(=O)N3CCN(C(=O)C(C)(C)C)CC3)ccc2n1C1CCCC1	none (no result: Efflux pump mplx, SUMO Mot1 rescue, SKN-1 inh)
COc1ccc(CC(=O)N(c2ccccc2)c2nc(C)cs2)cc1	none
Cc1n[nH]c(C)c1S(=O)(=O)NCCc1ccccc1F	none (no result: Efflux pump mplx, SUMO Mot1 rescue, SKN-1 inh)
O=C1c2ccccc2C(=O)N1c1cccc2cccnc12	sPLA2-III inh 22 | hGIII sPLA2 conf inactive | 535nm interf inactive
O=C(CSc1nnc(COc2ccccc2)n1-c1ccccc1)Nc1ccc2c(c1)OCCO2	none (no result: Efflux pump mplx, SUMO Mot1 rescue, SKN-1 inh)
Cc1ccc(S(=O)(=O)N(C)CCCC(=O)Nc2ccccn2)cc1	sPLA2-III inh 19.6 | hGIII sPLA2 conf inactive | 535nm interf inactive
O=S(=O)(O)c1cc(O)c(N=Nc2ccc(O)cc2O)c2ccccc12	sPLA2-III inh 23 (no result: Efflux pump mplx, SUMO Mot1 rescue) | hGIII sPLA2 conf inactive | 535nm interf inactive
Fc1ccccc1-c1nc(N2CCCCC2)c2ccccc2n1	sPLA2-III inh 21 | hGIII sPLA2 conf inactive | 535nm interf inactive
O=C(/C=C/c1cccs1)NNC(=O)c1cccc([N+](=O)[O-])c1	none
CCc1ccc(N2C(=O)Nc3ccc(Br)cc3C2(O)C(=O)NCCN(C)C)cc1 (configuration not stated)	sPLA2-III inh 20 | hGIII sPLA2 conf inactive | 535nm interf inactive
CN(C)c1ccc(NC(=O)c2cccc(C(=O)Nc3ccc(N(C)C)cc3)n2)cc1	sPLA2-III inh 28 | hGIII sPLA2 conf 36 | 535nm interf inactive | BODIPY interf DR inactive
O=C(N/N=C/c1coc2ccccc2c1=O)c1ccc(Cl)cc1	none
Cc1ccc(-c2nnc(SCC(=O)Nc3ccc4c(c3)OCCO4)n2-c2ccc(C)cc2)cc1	sPLA2-III inh 21 (no result: Efflux pump mplx, SUMO Mot1 rescue, SKN-1 inh) | hGIII sPLA2 conf inactive | 535nm interf inactive
CCc1cc2c(=O)[nH]c(COC)nc2s1	sPLA2-III inh 19.3 | hGIII sPLA2 conf inactive | 535nm interf inactive
Cc1ccc2cc(C#N)c(SCC(=O)N3CCCc4ccccc43)nc2c1	none
COc1ccc2nc(Nc3ccccc3)sc2c1	none
Cc1cccc(C(=O)OCC(=O)N2CCc3ccccc3C2)c1O	none
Cc1csc(NC(=S)NC(=O)c2ccccc2)n1	sPLA2-III inh 20.8 | hGIII sPLA2 conf 31.6 | 535nm interf inactive | BODIPY interf DR inactive
CC(C)(C)c1ccc(C#C[C@@H]2C=C[C@H]3OC(=O)CC/C=C/CCC(=O)OC[C@H]3O2)cc1	none (no result: Efflux pump mplx, SUMO Mot1 rescue, SKN-1 inh)
O=C(NCCc1nc2ccccc2[nH]1)c1ccc(Cl)c([N+](=O)[O-])c1	none
O=C(/C=C/c1cccs1)NNC(=O)c1ccccc1	sPLA2-III inh 20 | hGIII sPLA2 conf inactive | 535nm interf inactive
CC(CCl)n1c(=O)c2ccccc2n1C(=O)c1ccccc1 (configuration not stated)	sPLA2-III inh 24.3 (no result: Efflux pump mplx, SUMO Mot1 rescue) | hGIII sPLA2 conf inactive | 535nm interf inactive
O=C(NCc1ccccc1)[C@@H]1CCCN1C(=O)[C@H]1CCCN1C(=O)c1ccc(Cl)cc1	sPLA2-III inh 21 (no result: Efflux pump mplx, SUMO Mot1 rescue, SKN-1 inh) | hGIII sPLA2 conf inactive | 535nm interf inactive
